For 1 sequence, binding signal results are on record in paper PMC7862700, “An all-to-all approach to the identification of sequence-specific readers for epigenetic DNA modifications on cytosine”.

What all share (assay): DAPPL (digital affinity profiling via proximity ligation, sequencing); 10 mM Tris-HCl pH 7.5, 50 mM NaCl, 1 mM DTT, 4% glycerol, room temperature, 30 min; GST-TFs on glutathione beads, 16-mer random dsDNA library, 0.1% formaldehyde crosslink after washing; high values mean tight binding
For assay [1], the target named is T1, FLI1 (Homo sapiens, UniProt Q01543 1-452).
T1 sequence: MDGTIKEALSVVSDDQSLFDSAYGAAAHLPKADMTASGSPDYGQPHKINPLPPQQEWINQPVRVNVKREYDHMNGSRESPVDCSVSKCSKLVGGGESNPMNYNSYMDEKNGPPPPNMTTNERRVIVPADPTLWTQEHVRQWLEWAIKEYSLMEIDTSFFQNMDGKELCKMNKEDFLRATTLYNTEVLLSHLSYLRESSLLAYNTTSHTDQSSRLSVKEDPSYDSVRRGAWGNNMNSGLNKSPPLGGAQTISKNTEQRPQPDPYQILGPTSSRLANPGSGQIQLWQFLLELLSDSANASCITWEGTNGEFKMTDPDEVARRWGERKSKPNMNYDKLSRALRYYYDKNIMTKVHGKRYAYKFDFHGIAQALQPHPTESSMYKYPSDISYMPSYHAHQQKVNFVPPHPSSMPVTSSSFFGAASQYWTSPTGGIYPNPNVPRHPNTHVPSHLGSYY
To be noted: protein: recombinant; tags: N-terminal GST; dsDNA, one strand shown. In short, it runs like this: (§1)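 In yeast, human transcription factors were expressed with a GST fusion, then pulled down on glutathione beads and given DNA barcodes. Pooled with a tag-only sample, they were exposed to 200 nmole of a 16-mer random double-stranded DNA library (Tris/NaCl/DTT/glycerol buffer, room temperature, 30 min), washed, crosslinked with 0.1% formaldehyde, proximity-ligated using BsaI/T4 ligase for 1 h at 37 °C, PCR-amplified and read on an Illumina NextSeq500. Each hexamer's frequency of reads for a factor, divided by the matching frequency for the tag-only sample, gives the binding signal.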

Assay [2] deals with T2, ELK1 (Homo sapiens, UniProt P19419 1-428).
T2 sequence: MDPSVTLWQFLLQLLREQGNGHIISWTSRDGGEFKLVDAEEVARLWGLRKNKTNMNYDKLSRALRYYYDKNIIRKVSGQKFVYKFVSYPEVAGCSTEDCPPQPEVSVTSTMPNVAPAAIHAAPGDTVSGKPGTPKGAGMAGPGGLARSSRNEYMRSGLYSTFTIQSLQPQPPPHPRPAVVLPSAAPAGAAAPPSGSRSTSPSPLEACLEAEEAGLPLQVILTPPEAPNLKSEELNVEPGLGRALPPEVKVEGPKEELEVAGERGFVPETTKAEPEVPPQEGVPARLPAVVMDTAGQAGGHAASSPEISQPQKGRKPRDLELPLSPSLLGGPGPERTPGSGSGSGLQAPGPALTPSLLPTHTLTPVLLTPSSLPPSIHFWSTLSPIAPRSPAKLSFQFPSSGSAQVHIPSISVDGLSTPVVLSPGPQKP
As to conditions: protein: recombinant; tags: N-terminal GST; dsDNA, one strand shown. An outline of the steps:
as §1

For assay [3], the target named is T3, GABPA (Homo sapiens, UniProt Q06546 1-454).
T3 sequence: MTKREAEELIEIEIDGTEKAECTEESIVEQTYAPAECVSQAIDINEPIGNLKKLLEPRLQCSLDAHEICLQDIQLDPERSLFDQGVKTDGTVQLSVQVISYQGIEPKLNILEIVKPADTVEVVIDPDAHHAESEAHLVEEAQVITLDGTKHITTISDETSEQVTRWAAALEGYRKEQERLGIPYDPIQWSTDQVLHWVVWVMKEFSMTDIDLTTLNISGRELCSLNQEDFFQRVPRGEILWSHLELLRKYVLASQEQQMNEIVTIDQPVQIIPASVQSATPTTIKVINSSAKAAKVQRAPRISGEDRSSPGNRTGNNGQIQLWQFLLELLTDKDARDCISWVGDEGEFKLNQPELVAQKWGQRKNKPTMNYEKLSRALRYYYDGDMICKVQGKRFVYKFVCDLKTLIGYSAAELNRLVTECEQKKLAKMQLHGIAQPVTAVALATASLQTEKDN
To be noted: protein: recombinant; tags: N-terminal GST; dsDNA, one strand shown. An outline of the steps: as §1

The target in assay [4] is T4, ERG (Homo sapiens, UniProt P11308 1-479).
T4 sequence: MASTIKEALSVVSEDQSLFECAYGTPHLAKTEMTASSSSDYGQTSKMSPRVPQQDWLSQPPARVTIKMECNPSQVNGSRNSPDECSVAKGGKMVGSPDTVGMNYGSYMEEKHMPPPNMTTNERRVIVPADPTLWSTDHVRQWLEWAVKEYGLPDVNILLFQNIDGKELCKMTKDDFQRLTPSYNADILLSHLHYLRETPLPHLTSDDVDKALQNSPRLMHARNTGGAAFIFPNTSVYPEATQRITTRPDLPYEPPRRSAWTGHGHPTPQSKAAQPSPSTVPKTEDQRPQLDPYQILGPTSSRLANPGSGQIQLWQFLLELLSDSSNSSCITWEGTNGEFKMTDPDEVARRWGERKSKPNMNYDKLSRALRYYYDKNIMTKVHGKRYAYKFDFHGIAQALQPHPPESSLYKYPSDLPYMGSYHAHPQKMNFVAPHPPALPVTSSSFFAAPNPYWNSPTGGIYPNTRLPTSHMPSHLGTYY
To be noted: protein: recombinant; tags: N-terminal GST; dsDNA, one strand shown. An outline of the steps: as §1

The target of assay [5] is ELF1 (Homo sapiens, UniProt P32519 1-619). To be noted: protein: recombinant; tags: N-terminal GST; dsDNA, one strand shown. An outline of the steps:
as §1

Assay [6] addresses T5, EHF (Homo sapiens, UniProt Q9NZC4 1-300).
T5 sequence: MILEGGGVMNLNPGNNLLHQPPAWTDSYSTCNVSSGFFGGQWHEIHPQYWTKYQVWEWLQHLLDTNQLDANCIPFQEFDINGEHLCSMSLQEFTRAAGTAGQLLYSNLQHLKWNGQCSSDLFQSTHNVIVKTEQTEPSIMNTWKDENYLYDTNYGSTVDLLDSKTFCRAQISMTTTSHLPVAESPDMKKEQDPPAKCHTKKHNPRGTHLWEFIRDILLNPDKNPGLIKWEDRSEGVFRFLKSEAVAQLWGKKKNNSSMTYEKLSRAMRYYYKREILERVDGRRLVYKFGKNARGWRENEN
To be noted: protein: recombinant; tags: N-terminal GST; dsDNA, one strand shown. In short, it runs like this:
as §1

Assay [7] concerns the target SPI1 (Homo sapiens, UniProt P17947 1-270). To be noted: protein: recombinant; tags: N-terminal GST; dsDNA, one strand shown. An outline of the steps: as §1
Assay [8] concerns the target SPIB (Homo sapiens, UniProt Q01892 1-262). To be noted: protein: recombinant; tags: N-terminal GST; dsDNA, one strand shown. In short, it runs like this: as §1
Assay [9] concerns the target T6, ELK3 (Homo sapiens, UniProt P41970 1-407).
T6 sequence: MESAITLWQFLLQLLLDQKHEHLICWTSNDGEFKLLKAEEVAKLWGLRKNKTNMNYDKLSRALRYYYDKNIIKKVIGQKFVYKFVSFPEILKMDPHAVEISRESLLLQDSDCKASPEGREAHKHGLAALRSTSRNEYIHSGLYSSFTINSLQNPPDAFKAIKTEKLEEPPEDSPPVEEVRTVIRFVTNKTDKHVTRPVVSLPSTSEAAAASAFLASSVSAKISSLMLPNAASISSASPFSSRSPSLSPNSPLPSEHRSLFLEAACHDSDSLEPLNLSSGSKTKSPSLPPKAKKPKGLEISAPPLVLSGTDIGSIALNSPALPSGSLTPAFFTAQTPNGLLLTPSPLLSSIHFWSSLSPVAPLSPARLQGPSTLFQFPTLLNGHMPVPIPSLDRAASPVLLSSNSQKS
To be noted: protein: recombinant; tags: N-terminal GST; dsDNA, one strand shown. An outline of the steps:
as §1

Assay [10] deals with T7, FEV (Homo sapiens, UniProt Q99581 1-238).
T7 sequence: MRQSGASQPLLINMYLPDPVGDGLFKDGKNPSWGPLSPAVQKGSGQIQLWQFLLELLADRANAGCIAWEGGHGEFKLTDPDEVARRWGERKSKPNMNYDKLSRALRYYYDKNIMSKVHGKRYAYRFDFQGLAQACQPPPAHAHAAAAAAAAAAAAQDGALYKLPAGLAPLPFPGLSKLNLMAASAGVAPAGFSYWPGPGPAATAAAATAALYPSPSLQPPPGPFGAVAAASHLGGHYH
To be noted: protein: recombinant; tags: N-terminal GST; dsDNA, one strand shown. In short, it runs like this: as §1

Assay [11] has as its target ETV5 (Homo sapiens, UniProt P41161 1-510). As to conditions: protein: recombinant; tags: N-terminal GST; dsDNA, one strand shown. In short, it runs like this: as §1
Assay [12] deals with HSF1 (Homo sapiens, UniProt Q00613 1-529). To be noted: protein: recombinant; tags: N-terminal GST; chain copies: 3; dsDNA, one strand shown. An outline of the steps:
as §1

For assay [13], the target named is T8, SPIC (Homo sapiens, UniProt Q8N5J4 1-248).
T8 sequence: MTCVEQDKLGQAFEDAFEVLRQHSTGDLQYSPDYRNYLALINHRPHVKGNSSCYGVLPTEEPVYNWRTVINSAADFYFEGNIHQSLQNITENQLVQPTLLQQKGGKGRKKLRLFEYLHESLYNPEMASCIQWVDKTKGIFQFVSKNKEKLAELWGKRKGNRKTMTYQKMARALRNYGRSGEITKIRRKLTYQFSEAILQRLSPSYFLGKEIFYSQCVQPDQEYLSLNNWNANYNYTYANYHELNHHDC
To be noted: protein: recombinant; tags: N-terminal GST; dsDNA, one strand shown. In short, it runs like this:
as §1

Assay [14] deals with ELF4 (Homo sapiens, UniProt Q99607 1-663). As to conditions: protein: recombinant; tags: N-terminal GST; dsDNA, one strand shown. An outline of the steps:
as §1

For assay [15], the target named is T9, ELK4 (Homo sapiens, UniProt P28324-2 1-405).
T9 sequence: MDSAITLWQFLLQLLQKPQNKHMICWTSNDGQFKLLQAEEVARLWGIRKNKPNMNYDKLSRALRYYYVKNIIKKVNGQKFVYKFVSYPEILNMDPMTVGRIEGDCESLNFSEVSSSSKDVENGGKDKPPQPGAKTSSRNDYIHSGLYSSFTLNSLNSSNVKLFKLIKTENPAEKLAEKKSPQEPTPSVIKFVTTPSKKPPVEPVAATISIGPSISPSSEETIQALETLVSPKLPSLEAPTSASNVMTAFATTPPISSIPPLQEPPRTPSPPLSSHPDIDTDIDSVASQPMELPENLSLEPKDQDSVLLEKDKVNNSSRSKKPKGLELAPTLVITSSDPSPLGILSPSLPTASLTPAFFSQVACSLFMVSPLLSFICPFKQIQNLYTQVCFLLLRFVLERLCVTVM
As to conditions: protein: recombinant; tags: N-terminal GST; dsDNA, one strand shown. In short, it runs like this:
as §1

Assay [16] concerns the target T10, ETV2 (Homo sapiens, UniProt O00321 1-342).
T10 sequence: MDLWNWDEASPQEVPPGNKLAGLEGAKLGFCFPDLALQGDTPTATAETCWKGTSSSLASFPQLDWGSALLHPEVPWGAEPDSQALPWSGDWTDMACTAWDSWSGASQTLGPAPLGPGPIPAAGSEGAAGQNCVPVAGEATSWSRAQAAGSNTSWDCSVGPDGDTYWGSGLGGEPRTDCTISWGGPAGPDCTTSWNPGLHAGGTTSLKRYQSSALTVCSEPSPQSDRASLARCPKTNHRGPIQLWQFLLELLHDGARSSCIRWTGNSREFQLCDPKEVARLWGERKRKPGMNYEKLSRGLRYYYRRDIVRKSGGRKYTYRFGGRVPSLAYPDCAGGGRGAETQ
As to conditions: protein: recombinant; tags: N-terminal GST; dsDNA, one strand shown. In short, it runs like this:
as §1

Assay [17] deals with T11, ELF3 (Homo sapiens, UniProt P78545 1-371).
T11 sequence: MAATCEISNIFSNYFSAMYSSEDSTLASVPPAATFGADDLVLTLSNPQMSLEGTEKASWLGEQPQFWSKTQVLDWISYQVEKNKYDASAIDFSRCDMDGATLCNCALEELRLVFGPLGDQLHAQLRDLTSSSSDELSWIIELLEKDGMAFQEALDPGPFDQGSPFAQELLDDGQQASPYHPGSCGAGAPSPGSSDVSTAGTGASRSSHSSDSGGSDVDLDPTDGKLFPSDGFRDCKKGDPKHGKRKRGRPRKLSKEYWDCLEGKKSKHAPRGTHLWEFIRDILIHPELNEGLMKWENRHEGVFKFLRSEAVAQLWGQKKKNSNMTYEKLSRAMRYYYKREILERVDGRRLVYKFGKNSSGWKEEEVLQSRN
To be noted: protein: recombinant; tags: N-terminal GST; dsDNA, one strand shown. In short, it runs like this:
as §1

Assay [18] addresses CRX (Homo sapiens, UniProt O43186 1-299). To be noted: protein: recombinant; tags: N-terminal GST; dsDNA, one strand shown. In short, it runs like this:
as §1

The target of assay [19] is ETV1 (Homo sapiens, UniProt P50549 1-477). As to conditions: protein: recombinant; tags: N-terminal GST; dsDNA, one strand shown. An outline of the steps:
as §1

Sequence of HSF1 (Q00613 whole entry): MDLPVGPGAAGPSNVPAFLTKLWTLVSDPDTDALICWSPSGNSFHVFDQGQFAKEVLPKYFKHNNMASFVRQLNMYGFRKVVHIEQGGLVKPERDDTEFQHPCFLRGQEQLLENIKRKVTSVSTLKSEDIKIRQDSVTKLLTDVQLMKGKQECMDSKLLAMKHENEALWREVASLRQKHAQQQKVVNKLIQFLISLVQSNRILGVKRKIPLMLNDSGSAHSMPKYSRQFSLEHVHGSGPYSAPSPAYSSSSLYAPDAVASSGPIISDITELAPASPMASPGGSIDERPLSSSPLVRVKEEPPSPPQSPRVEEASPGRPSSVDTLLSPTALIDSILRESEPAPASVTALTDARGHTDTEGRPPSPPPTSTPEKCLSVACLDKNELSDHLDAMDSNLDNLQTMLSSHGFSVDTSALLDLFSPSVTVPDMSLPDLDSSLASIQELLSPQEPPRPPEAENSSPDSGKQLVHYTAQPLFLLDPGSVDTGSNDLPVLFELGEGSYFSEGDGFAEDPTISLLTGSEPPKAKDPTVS
Sequence of ETV1 (P50549 whole entry): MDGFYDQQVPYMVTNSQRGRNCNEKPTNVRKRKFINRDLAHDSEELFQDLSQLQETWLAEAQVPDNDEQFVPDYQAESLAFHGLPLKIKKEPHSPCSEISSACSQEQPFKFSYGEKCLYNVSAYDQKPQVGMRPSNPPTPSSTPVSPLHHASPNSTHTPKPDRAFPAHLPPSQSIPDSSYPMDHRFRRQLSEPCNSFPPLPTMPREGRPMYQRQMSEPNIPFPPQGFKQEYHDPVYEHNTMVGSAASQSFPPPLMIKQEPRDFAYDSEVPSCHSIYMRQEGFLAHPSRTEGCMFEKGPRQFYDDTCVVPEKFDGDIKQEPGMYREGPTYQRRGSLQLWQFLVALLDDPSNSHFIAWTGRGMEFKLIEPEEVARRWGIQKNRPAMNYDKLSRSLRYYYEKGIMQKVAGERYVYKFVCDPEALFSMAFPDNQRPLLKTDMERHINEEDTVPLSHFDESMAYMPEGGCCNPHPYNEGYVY
Sequence of SPIB (Q01892 whole entry): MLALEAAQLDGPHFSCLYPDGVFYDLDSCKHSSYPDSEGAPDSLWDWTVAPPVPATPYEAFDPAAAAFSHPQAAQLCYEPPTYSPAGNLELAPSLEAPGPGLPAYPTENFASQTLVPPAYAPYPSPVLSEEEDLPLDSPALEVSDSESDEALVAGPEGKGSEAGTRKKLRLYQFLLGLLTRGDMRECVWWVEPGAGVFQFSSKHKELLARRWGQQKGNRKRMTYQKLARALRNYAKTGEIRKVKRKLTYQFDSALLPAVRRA
Sequence of CRX (O43186 whole entry): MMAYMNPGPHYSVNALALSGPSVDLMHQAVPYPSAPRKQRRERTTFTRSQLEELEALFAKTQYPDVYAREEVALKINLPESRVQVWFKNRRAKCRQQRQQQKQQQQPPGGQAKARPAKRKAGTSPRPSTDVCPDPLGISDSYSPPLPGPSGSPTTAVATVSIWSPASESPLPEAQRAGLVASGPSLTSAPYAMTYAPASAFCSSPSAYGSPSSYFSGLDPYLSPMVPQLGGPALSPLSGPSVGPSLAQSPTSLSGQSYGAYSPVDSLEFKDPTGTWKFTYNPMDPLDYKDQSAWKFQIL
Sequence of ELF4 (Q99607 whole entry): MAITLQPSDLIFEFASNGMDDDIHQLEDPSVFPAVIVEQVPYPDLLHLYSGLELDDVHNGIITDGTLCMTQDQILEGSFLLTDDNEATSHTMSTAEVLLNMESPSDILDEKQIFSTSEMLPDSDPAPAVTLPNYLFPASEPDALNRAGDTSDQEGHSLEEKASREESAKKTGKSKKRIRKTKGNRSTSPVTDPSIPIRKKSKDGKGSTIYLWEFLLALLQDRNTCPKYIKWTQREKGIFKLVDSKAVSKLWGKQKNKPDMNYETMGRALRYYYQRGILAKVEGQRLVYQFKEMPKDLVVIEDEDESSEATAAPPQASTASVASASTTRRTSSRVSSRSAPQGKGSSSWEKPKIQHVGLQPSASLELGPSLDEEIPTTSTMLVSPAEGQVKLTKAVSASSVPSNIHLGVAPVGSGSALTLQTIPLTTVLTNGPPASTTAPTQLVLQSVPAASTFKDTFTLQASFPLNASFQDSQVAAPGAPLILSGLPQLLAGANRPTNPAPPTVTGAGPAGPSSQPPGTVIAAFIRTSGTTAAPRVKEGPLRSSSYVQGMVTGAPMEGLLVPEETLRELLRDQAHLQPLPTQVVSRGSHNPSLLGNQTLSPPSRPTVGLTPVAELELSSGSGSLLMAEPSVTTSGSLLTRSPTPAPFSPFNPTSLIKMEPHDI
Sequence of ELF1 (P32519 whole entry): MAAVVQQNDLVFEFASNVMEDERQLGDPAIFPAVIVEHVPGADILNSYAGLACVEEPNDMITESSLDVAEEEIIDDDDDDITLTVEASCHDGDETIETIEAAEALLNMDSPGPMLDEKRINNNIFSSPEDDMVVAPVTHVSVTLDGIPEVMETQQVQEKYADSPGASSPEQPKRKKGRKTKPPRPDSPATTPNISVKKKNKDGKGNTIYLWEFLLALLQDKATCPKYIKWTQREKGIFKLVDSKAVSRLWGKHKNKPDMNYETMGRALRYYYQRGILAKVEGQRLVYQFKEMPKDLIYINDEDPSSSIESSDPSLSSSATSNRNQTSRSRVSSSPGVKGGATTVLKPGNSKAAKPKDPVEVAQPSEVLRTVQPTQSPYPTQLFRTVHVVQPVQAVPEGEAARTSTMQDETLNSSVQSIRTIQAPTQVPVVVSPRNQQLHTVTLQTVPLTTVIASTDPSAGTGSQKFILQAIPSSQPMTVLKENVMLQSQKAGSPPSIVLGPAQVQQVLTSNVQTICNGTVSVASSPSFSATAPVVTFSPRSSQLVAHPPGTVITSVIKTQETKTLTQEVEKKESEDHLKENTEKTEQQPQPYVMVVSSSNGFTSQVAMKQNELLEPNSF
Sequence of ETV5 (P41161 whole entry): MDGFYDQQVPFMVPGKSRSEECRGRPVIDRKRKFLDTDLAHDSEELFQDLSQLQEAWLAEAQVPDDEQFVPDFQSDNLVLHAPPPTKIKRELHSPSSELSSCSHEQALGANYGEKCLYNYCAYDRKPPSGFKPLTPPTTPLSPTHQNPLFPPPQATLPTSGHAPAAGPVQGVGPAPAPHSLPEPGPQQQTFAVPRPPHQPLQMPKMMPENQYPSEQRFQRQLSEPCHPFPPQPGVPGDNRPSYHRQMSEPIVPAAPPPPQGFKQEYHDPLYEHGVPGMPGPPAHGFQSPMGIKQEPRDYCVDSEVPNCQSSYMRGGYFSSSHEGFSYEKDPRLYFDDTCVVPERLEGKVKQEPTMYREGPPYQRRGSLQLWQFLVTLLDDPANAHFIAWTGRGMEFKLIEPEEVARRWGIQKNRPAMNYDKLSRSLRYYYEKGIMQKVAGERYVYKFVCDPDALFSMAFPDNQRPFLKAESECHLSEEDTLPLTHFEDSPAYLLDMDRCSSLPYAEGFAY

As to AGCATT, the binding signal in assay [1] is 1.12 fold enrichment (6-mer frequency, TF over GST control); in assay [2] it was 1.13 fold enrichment (6-mer frequency, TF over GST control); in assay [3], 1.11 fold enrichment (6-mer frequency, TF over GST control); in assay [4], 1.09 fold enrichment (6-mer frequency, TF over GST control); in assay [5] it was 1.1 fold enrichment (6-mer frequency, TF over GST control); in assay [6], 1.08 fold enrichment (6-mer frequency, TF over GST control). Besides, the binding signal in assay [7] was 1.03 fold enrichment (6-mer frequency, TF over GST control); in [8] it was 1.05 fold enrichment (6-mer frequency, TF over GST control); in assay [9] it was 1.07 fold enrichment (6-mer frequency, TF over GST control); in [10], 1.11 fold enrichment (6-mer frequency, TF over GST control); in assay [11], 1.03 fold enrichment (6-mer frequency, TF over GST control); in [12] it was 1.2 fold enrichment (6-mer frequency, TF over GST control). Further, the binding signal was 1.03 fold enrichment (6-mer frequency, TF over GST control) in assay [13]; 1.11 fold enrichment (6-mer frequency, TF over GST control) in [14]; 1.08 fold enrichment (6-mer frequency, TF over GST control) in assay [15]; 1.06 fold enrichment (6-mer frequency, TF over GST control) in assay [16]; 1.22 fold enrichment (6-mer frequency, TF over GST control) in assay [17]; 1.32 fold enrichment (6-mer frequency, TF over GST control) in [18]. Further, the binding signal in assay [19] was 1.13 fold enrichment (6-mer frequency, TF over GST control).
